This note sets out measurements from PubChem BioAssay (NCI).

About 79,000 compounds went through this panel and 15% of them were active in at least one assay; those are over-represented in the sample as a whole. Activity calls are given as the source filed them. No stated cut-off is given here; in the data, active means growth inhibition above about 70%; inactive means the rest.

A short description of the assay: NCI Yeast Anticancer Drug Screen. Data for the bub3 strain (AID 167). The settings on record: S. cerevisiae bub3 mutant strain, at 100.0 µM, stronger effect = higher value. The essentials:
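Yeast carrying a defined mutation is treated with each compound, and growth is compared with that of vehicle-exposed cells to give inhibition.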
With `CS(=O)(=O)SCc1ccc([N+](=O)[O-])cc1`, the growth inhibition was 96% (active).

On to `Cc1csc(=S)n1OC(=O)NC1CCCCC1`, for which the growth inhibition was 99% (active).

As for `CCOc1ccc(NC(=O)C2=C(C)NC(C)=C(C(=O)Nc3ccc(OCC)cc3)C2c2cccc([N+](=O)[O-])c2)cc1`, the growth inhibition is 93% (active).

With `CC(C)(C)N=C(NO)c1ccccc1`, the growth inhibition was 27% (inactive).

In the case of `CCCCC/C(=C(\C#N)C(=O)OCC)c1ccccc1`, the growth inhibition is 14% (inactive).

Turning to `O=C(NCCCl)Sc1ccc(Cl)cc1`, the growth inhibition was 91% (active).

`O=C1Nc2ccc(Br)cc2C1=Nc1ccc2c(c1)OCO2`: the growth inhibition is 86% (active).

Regarding `CCC(C)OC(=O)Nc1ccc(C)c(NC(=O)OC(C)CC)c1` (stereo not drawn), the growth inhibition was 94% (active).

As for `O=C(O)c1cc2ccc(Cl)cc2c(O)c1C1=CCCCC1`, the growth inhibition was 78% (active).

Take `CN(C)Cc1cc(N=Nc2ccc(Cl)cc2)ccc1OC(=O)c1ccccc1`: the growth inhibition was 23% (inactive).

In the case of `CN1CCN(C(=O)/C=C/C(=O)c2ccccc2)CC1`, the growth inhibition was 90% (active).

For `CCCC/C=C/C(C)(C(=O)OCC)C(=O)OCC`, the growth inhibition was 19% (inactive).

Regarding `Cc1nc(-c2cc3cc([N+](=O)[O-])ccc3oc2=O)cs1`, the growth inhibition was 92% (active).

For `Cc1nc2ccccc2nc1NNc1ccccc1`, the growth inhibition is 63% (inactive).

As to `CN(C)[C@@H]1C(=O)C(C(N)=O)=C(O)[C@@]2(O)C(=O)C3=C(O)c4c(O)cccc4C[C@H]3C[C@@H]12`, the growth inhibition was 99% (active).

As for `COc1ccc(NC(=O)CC2SC(=Nc3ccccc3C)NC2=O)c([N+](=O)[O-])c1` (stereo not drawn), the growth inhibition was 97% (active).

As for `COc1cc(O)c2c(c1O)C(=O)c1cc(C)ncc1C2=O`, the growth inhibition was 73% (active).

For `CSc1nnc(SC)nn1`, the growth inhibition was 99% (active).
